# Vif inh = HIV Vif inhibition; HEK293T cells, Vif self-association by quenched fluorescence, imaging, 24 h; inhibition, % at 7.49 µM; hit rate 0.35% among 340,000; AID 602346; in the data active means inhibition above about 50%, passing the limit was not always enough
# GRIN3A LBD mod = modulators (binders) of human NR3A ligand-binding domain; NR3A LBD differential scanning fluorimetry, Tm shift; 0% = protein alone, 100% = glycine-bound protein; Tm shift relative to glycine control, % at 25 µM; hit rate 2.5% among 340,000;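 active means melting temperature shift of at least 10% of the positive control shift, at one fixed dose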
# SKN-1 block = blocks SKN-1 activity in C. elegans. AID 624304. C. elegans VP596 Pgst-4::GFP/RFP ratio, acrylamide-induced, 24 h. inhibition, % at 21.8 µM. hit rate 0.49% among 360,000;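 active means interference check ratio from 0.5 to 1.5 plus GFP to RFP signal ratio inhibition reaching or exceeding a fixed threshold, cut at about 30% in these data, passing the limit was not always enough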
# NadD block = blocks S. aureus nicotinate mononucleotide adenylyltransferase | purified NadD enzyme, colorimetric absorbance read-out | inhibition, % at 20 µM | hit rate 0.78% among 360,000 | AID 602399; in the data active means inhibition above about 26%
# esBAF inh = blocks esBAF chromatin remodeling in mouse ES cells; reporter increase, % at 12.5 µM; Bmi1-luciferase knock-in reporter, 24 h; 100% = twice the neutral-well signal; hit rate 2% among 350,000; in the data active means activation above about 40%;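 further: 0% = median of the plate's neutral control wells and 100% = double that signal; a rise in the Bmi1 reporter signal indicates esBAF inhibition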
# SMARCA2 activ = increases SMARCA2 function in MMTV reporter cells. MG213 cells, MMTV-luciferase reporter, dexamethasone, overnight. activation, % at 9.1 µM. AID 652017. hit rate 1% among 370,000; in the data active means activation above about 7.8%;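 further: 0% = vehicle wells and 100% = reference activator wells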
# An asterisk follows results filed as active; ? = inconclusive; . = no result given. Hits are enriched below; roughly 5.2% of the tested compounds scored in any of these assays.
SMILES,Vif inh,GRIN3A LBD mod,SKN-1 block,NadD block,esBAF inh,SMARCA2 activ
CC(=O)C1CCC2C3CCC4CC(O)CCC4(C)C3CCC12C (centres undefined),-10,14*,-3,-2,-3,1
Cc1nn(Cc2ccccc2)c(Cl)c1C(=O)Nc1ccc(OC(F)(F)F)cc1,0,-3,15,-6,.,-1
Cc1ccc2c(c1)=NC(=O)/C(=C/c1c(O)[nH]c(=O)[nH]c1=O)C=2,-9,-4,-16,-1,-5,-1
COc1ccccc1CCNC(=O)CCC(=O)N1CC2C[C@@H](C1)Cn1c2cccc1=O,-4,-3,3,-2,46*,0
C=CCN1C(=O)NC(=O)/C(=C/C=C/c2ccccc2)C1=O,5,3,16,5,7,-2
O=C1NC(=O)C(=Cc2cn(CCOc3ccc4c(c3)OCO4)c3ccccc23)C(=O)N1,15,2,27,43*,-12,.
O=C(Cc1ccncc1)N1CCCCN2[C@H](CO)[C@@H](c3ccc(C#Cc4ccccc4F)cc3)[C@H]2C1,.,.,.,.,8,.
CN(C)C(=O)Oc1ccc(Cl)c2ccccc12,11,2,1,-5,-6,-4
C=CCNC(=S)Nc1ccc(OC(=O)Nc2ccc(Cl)c(Cl)c2)cc1,-12,21*,3,-6,-1,-1
Cc1cccc(OP(=O)(NCc2ccccc2)Oc2cccc(C)c2)c1,0,17*,14,6,.,-3
CN(C)c1ccc(C(=O)c2ccc(N(C)C)cc2)cc1,4,0,42*,3,21,5
C=C1C(=O)O[C@@H]2C[C@@H](C)[C@@H]3C4OC4C(=O)[C@@]3(C)[C@@H](O)[C@H]12 (some centres undefined),41*,-3,6,5,12,-9
CC(C)CCn1c(N)c(C(=O)NCc2cccs2)c2nc3ccccc3nc21,-2,18*,2,9,-6,.
COc1ccc(Oc2cc(NC(=O)c3nn(C)cc3[N+](=O)[O-])cc([N+](=O)[O-])c2)cc1,19,15*,-3,-6,-3,-7
O=C(N/N=C/c1c(O)n(CCC2=CCCCC2)c(=O)[nH]c1=O)c1ccccc1,-4,-1,-17,12,.,3
COC(=O)[C@@H]1[C@@H](CO)[C@@H]2Cn3c(ccc(-c4ccccc4F)c3=O)[C@H]1N2,.,.,.,.,-1,.
CC1=Nc2ccccc2/C1=C/c1c(O)[nH]c(=O)[nH]c1=O,?,1,36*,-3,-6,1
O=c1[nH]c(O)c(/C=C2/C=CC(c3cc(Cl)ccc3Cl)=N2)c(=O)[nH]1,-3,-3,8,64*,3,-2
O=c1c2ccccc2[se]n1-c1ccccc1,-6,32*,17,6,12,-2
NC(N)=N/N=C/c1ccc(N(c2ccccc2)c2ccccc2)cc1,3,22*,-6,13,-16,-4
CCC1(c2ccccc2)C(=O)NC(=S)NC1=O,-6,11*,2,1,.,2
CCS(=O)(=O)Nc1cccc(C(=C2CCCCC2)c2cnc[nH]2)c1,69*,-1,2,-1,0,-2
COc1cc(N2CCOCC2)ccc1/C=C1\C(=O)NC(=O)N(Cc2ccc3c(c2)OCO3)C1=O,-3,4,41*,14,.,-4
O=C1CC=C2C3CC4N(CCC45c4cc(O)c(O)cc4N1C25)CC3=CCBr (centres undefined),-3,-8,2,92*,.,1
COCC(=O)N1[C@@H]2Cn3c(ccc(C4=CCCC4)c3=O)[C@H]1[C@@H](C(=O)OC)[C@@H]2CO,.,.,.,.,0,.
CC(C)CNC(=O)c1c(N)n(Cc2ccco2)c2nc3ccccc3nc12,-8,-9,16,16,.,-4
Cn1c(O)c(/C=N/NC(=O)c2ccncc2)c(=O)[nH]c1=S,2,-1,42*,-1,.,4
COC(=O)[C@@H]1[C@@H](CO)[C@@H]2Cn3c(ccc(-c4cccc(F)c4)c3=O)[C@H]1N2Cc1ccncc1,.,.,.,.,3,.

# From PubChem
